# Most compounds without a hit are left out; they make up all but 8.9% or so of the library.
# D1 allo mod: D1 dopamine receptor (human) allosteric modulation; B-score at 10 µM; hit rate 5.9% among 58,000; P21728; HEK293 D1, CRE-luciferase, dopamine EC30 potentiation; actives deviate in either direction; AID 641;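 active means luminescence count or its row- and column-corrected plate score outside the 99.7% band of the plate's sample wells, on either side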
# M1 antag: blocks the rat M1 muscarinic receptor response to acetylcholine. CHO-M1 cells, Fluo-4 calcium, ACh EC80 antagonist mode; stronger effect = lower value. B-score at 10 µM. hit rate 3.4% among 64,000. P08482;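 active means calcium fluorescence response, raw or row-and-column corrected B-score, differing from the plate sample mean either way at a set confidence level, mostly lower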
# mHtt clearance: compounds clearing mutant huntingtin protein. HeLa Exon1htt(103Q)mCFP, aggregate imaging; zero = plate's median compound well. inhibition, % at 1.5 µM. hit rate 0.42% among 47,000. AID 853;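 active means inhibition of aggregate fluorescence above about 70%, also judged a hit by eye on the cell image, limit read from the data, passing the limit was not always enough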;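 further: cells exposed to compound for three days before fixation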
# M1 agonist: agonists of M1 muscarinic receptor; CHO-M1 cells, Fluo-4 calcium fluorescence, agonist mode; stronger effect = higher value; B-score at 10 µM; hit rate 3% among 64,000;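 active means fluorescence rise, raw or as B-score row- and column-corrected plate score, outside the 99.7% band of its plate's samples, either direction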
# WNV protease inh: blocks West Nile virus NS2B-NS3 protease activity; hit rate 0.18% among 65,000; WNV NS2B-NS3 protease, fluorogenic substrate Ex360/Em465; stronger effect = lower value; z-score (no concentration beside the values); in the data active means z-score below about -3
# Target sequence (P06935 1371-1501 limits assumed): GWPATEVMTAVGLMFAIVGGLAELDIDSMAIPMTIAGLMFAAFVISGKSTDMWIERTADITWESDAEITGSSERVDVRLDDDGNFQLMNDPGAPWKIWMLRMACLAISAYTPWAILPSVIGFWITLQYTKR
# Target sequence (P06935 1502-1679 limits assumed): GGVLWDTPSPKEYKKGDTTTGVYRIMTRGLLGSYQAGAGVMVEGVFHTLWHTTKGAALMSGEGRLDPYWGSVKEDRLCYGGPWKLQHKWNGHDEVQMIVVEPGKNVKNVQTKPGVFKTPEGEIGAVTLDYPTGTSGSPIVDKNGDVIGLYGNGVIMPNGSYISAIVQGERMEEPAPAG
# D1 PAM confirm: confirmation of human D1 dopamine receptor allosteric modulators; shares compounds with D1 allo mod; hit rate 88% among 2,200; luminescence at 10 µM; HEK293 D1 CRE-luciferase, dopamine EC30 potentiation; stronger effect = higher value;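 active means luminescence in either of two replicates above the same-plate mean plus 3 SD of the low-dose dopamine control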
# D1 no dopamine: D1 (human) signaling in absence of dopamine; luminescence at 10 µM; hit rate 0.8% among 1,900; HEK293 D1 CRE-luciferase, luminescence, no dopamine; stronger effect = higher value; shares compounds with D1 allo mod; AID 646; in the data active means luminescence above about 3900
# Isoprot counter: counter-screen for D1 modulators: isoproterenol response in HEK293 cells; hit rate 63% among 2,200; calls only at 10 µM; HEK293 D1 CRE-luciferase, isoproterenol EC30 counter-screen; shares compounds with D1 allo mod;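 active means luminescence in either replicate above plate mean of wells with a partly effective reference agonist dose plus 3 SD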;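 further: isoproterenol raises cAMP through native beta-adrenoceptor Gs so signal bypasses D1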
# A number is an active result; . = inactive; ? = inconclusive; / = no result given; + = active, no number.
SMILES,D1 allo mod,M1 antag,mHtt clearance,M1 agonist,WNV protease inh,D1 PAM confirm,D1 no dopamine,Isoprot counter
O=C(c1cccc(F)c1)N1CCc2ccccc2C1,4.6,.,.,.,.,9556,12280,.
CC(C)=CC(=O)Nc1ccccc1C(N)=O,.,.,/,.,.,/,/,/
CCOC(=O)C1CCCN(C(=O)c2ccc(OCC)cc2)C1 (stereo not given),.,.,/,.,.,/,/,/
O=C(CN1CCN(c2ccccn2)CC1)Nc1ccc(Cl)c(C(F)(F)F)c1,5.5,.,.,.,.,.,.,.
CCOC(=O)c1c(C)c(C(=O)NCc2ccc3c(c2)OCO3)c(C)n1C,4.3,.,/,.,.,5908,.,.
COc1ccc(-c2cc(C(F)(F)F)n3nc(C(=O)N4CCCCC4)cc3n2)cc1,5.7,.,/,.,.,8620,.,.
Cc1ccc(SC/C(O)=C(\C#N)c2nc3ccccc3n2C)cc1,.,.,/,.,.,/,/,/
Cc1cccc(Cn2c(=O)n(Cc3ccco3)c(=O)c3ccccc32)c1,11.8,.,.,.,.,22552,.,+
Cc1cc(C)n(-c2nc3ccccc3nc2Nc2ccc(CC(=O)O)cc2)n1,21,.,?,.,.,7376,.,.
O=c1c2cc(Br)ccc2nc2n1CCCCC2,/,/,.,/,/,/,/,/
CCOC(=O)c1cnc2ccc(OCC)cc2c1N1CCN(c2ccccc2)CC1,/,/,.,/,/,/,/,/
COCCNC(=O)C(c1ccc(C)o1)N(C(=O)c1snc(C(N)=O)c1N)c1cc(C)cc(C)c1 (stereo not given),.,.,/,.,.,/,/,/
c1ccc(CNc2nc3ccccc3n3cnnc23)cc1,/,/,.,/,/,/,/,/
N=c1n(CCN2CCOCC2)c2ccccc2n1CC(O)COc1ccccc1 (stereo not given),.,.,.,.,.,/,/,/
Cc1cc(Nc2ccc(C)c(Br)c2)n2nc(C)nc2n1,2.8,.,/,.,.,.,.,.
CC(C)Cn1nc(NS(=O)(=O)c2ccccc2)c2cc3ccccc3nc21,.,/,.,/,.,/,/,/
COc1ccc(-c2cc3nc(C)c(CCC(=O)N4CCCCC4)c(C)n3n2)c(OC)c1,.,.,/,.,.,/,/,/
CCC(Sc1nc(=O)cc(N)n1-c1ccccc1)C(=O)Nc1cc(C)on1 (stereo not given),.,.,.,.,.,/,/,/
Cc1ccc(C)c(S(=O)(=O)C(C#N)c2nc3ccccc3nc2N2CCCC2)c1 (stereo not given),.,.,/,.,.,/,/,/
CCOC(=O)N1CCC(c2cc(=O)n3[nH]c(-c4ccccc4)cc3n2)CC1,.,.,/,.,.,/,/,/
O=C(c1cc2n(n1)C(C(F)(F)F)CC(c1ccc(F)cc1)N2)N1CCCC1 (stereo not given),.,.,.,.,.,/,/,/
CC1(C)CC(=O)c2cnc(N3CCc4ccccc4C3)nc2C1,.,.,.,.,.,/,/,/
Cc1ccccc1OCC(O)Cn1c(NCc2ccccc2)nc2c1c(=O)[nH]c(=O)n2C (stereo not given),/,/,.,/,/,/,/,/
CC(Sc1nc(N(C)C)nc(N2CCOCC2)n1)C(=O)Nc1ccccc1 (stereo not given),4.79,.,.,.,.,9356,.,+
O=C1c2cccc3cccc(c23)C(=O)N1c1nncs1,.,.,/,.,.,/,/,/
SMILES,D1 allo mod,M1 antag,mHtt clearance,M1 agonist,WNV protease inh,D1 PAM confirm,D1 no dopamine,Isoprot counter
CCOC(=O)C1=C(C)NC(=O)NC1c1cn(-c2ccccc2)nc1-c1cccs1 (stereo not given),2.75,.,/,.,.,10976,.,+
COc1cccc(-c2cc(C(=O)N3C(C)CCCC3C)no2)c1 (stereo not given),/,.,/,.,.,/,/,/
N#Cc1c(-c2cccs2)cc(-c2ccccn2)nc1N,5.6,/,.,/,.,10756,.,+
CN(C)c1oc(-c2ccccc2Cl)nc1C#N,3.44,.,.,.,.,6136,.,.
NC1=NC(c2ccc(Cl)cc2)n2c(nc3ccccc32)N1 (stereo not given),9.1,.,/,.,.,11876,.,.
COc1ccccc1-c1c(C)c(C)nc(N)c1C#N,/,.,.,.,.,/,/,/
COc1ccc(Nc2ncc3c(n2)CC(c2ccc(C)cc2)CC3=O)cc1 (stereo not given),/,/,.,/,/,/,/,/
Cc1ccc(-n2nc3c(c2NC(=O)c2c(-c4ccccc4Cl)noc2C)CSC3)cc1,4.6,.,.,.,.,.,.,.
COc1ccc(/C=N/n2c(N)nc3ccccc32)cc1OC,9.5,/,.,/,.,21348,.,+
COc1cccc(-c2nc(NCCN3CCOCC3)c3ccccc3n2)c1O,/,.,/,.,.,/,/,/

# Screens (PubChem)
